Hits are enriched below; roughly 6.2% of the tested compounds scored in any of these assays.
HT1080 IDH1KD tx: qHTS for induction of synthetic lethality in tumor cells producing 2HG: qHTS for the HT-1080-IDH1KD cell line | Potency, µM (doses to about 46.1 µM), for the others: at the top dose activity, negative = toxicity, actives largely listed as cytotoxic | HT-1080 IDH1 knockdown viability, ATP luminescence, 48 h | actives 2% (n = 360,000);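 further: 0% = DMSO wells and -100% = cell-free medium wells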
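CellTiter-Glo luminescence after 48 h compound exposure at 37 degrees C of IDH1-knockdown HT-1080 cells in 5% FBS RPMI. %Activity scaled between DMSO wells and cell-free media wells, with curves fitted and assigned curve classes.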
KB-V1 MDR tox: qHTS assay for MDR1-selective chemotherapeutics: Primary screen using the drug-selected MDR subline cells KB-V1. KB-V1 MDR cells viability, CellTiter-Glo, 72 h. Potency, µM (titrated, usually from 46.1 µM), actives largely listed as cytotoxic. actives 3.4% (n = 400,000). AID 1347076, 2019; further: on the % scale 0 is the no-effect control and ±100 the full control effect; nearly all actives have a fitted effect of over 60% in size
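Potencies derive from concentration-effect curves fitted to normalized luminescence (CellTiter-Glo) of KB-V1 cells treated for 72 h at 37 degrees C in phenol-red-free DMEM containing 10% FBS.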
ATXN viability: Viability Counterscreen for Primary qHTS for Inhibitors of ATXN expression | AID 651635, 2014 | Potency, µM (top dose mostly 56.7 µM), usual class: cytotoxic | actives 0.49% (n = 400,000) | S2 cells (HEK-293 line with an ATXN2-luciferase reporter) viability, CellTiter-Fluor protease fluorescence, 24 h; further: nearly all actives have a fitted effect of over 40% in size
ATXN2 expr inh: Primary qHTS for Inhibitors of ATXN expression. AID 1745845, 2022. Potency, µM (series often up to 57 µM), for inactives: at the highest dose activity change, negative = inhibition, actives largely listed as inhibitors. actives 0.72% (n = 360,000). HEK-293 ATXN2-luciferase reporter, luminescence, 24 h; further: on the % scale 0 is the no-effect control and ±100 the full control effect; nearly all actives have a fitted effect of over 55% in size
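qHTS (up to 57 uM final) was run with 24 h compound exposure of reporter cells at 37 °C. Each well was multiplexed: SteadyGlo luminescence measured ATXN2-luciferase expression after a fluorogenic Gly-Phe-AFC viability readout (25 uM final).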
HT1080-NT tox: qHTS for induction of synthetic lethality in tumor cells producing 2HG: qHTS for the HT-1080-NT fibrosarcoma cell line; HT-1080-NT fibrosarcoma viability, CellTiter-Glo ATP luminescence, 48 h; Potency, µM (series often up to 46.1 µM), without a hit: top-dose activity, negative = less viability, most hits filed as cytotoxic; actives 1.6% (n = 360,000); AID 686970, 2013;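 further: NT is the 2HG producing partner of a matched IDH1 knockdown line; 0% = DMSO-treated cells and -100% = media-only wells without cells; nearly all actives have a fitted effect of over 55% in size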
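750 cells/well, RPMI + 5% FBS; 2 h settle, compound pin-transfer, 48 h at 37 degrees C. CellTiter-Glo 10 min RT, luminescence. Normalized to DMSO and media-only wells.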
KB-3-1 tox: qHTS assay for MDR1-selective chemotherapeutics: Primary screen using the parental adenocarcinoma cell KB-3-1; KB-3-1 viability, CellTiter-Glo ATP luminescence, 72 h; Potency, µM (top dose mostly 46.1 µM), usual class: cytotoxic; actives 1.4% (n = 400,000); AID 1347075, 2019; further: on the % scale 0 is the no-effect control and ±100 the full control effect; nearly all actives have a fitted effect of over 60% in size
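Cytotoxicity measured as CellTiter-Glo luminescence after 72 h at 37 C. Compound titrations were pinned onto drug-naive KB-3-1 parental adenocarcinoma cells grown in DMEM with 10% FBS, and normalized data fitted to concentration-response curves.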
* marks the source's active call; other numbers are inactive results; i = inactive; ? = inconclusive; . = no result given; ! = not active in a repeat; [ ] = another dose, or the depositor's remark. The call rests on the fitted dose curve; in most records, active means well fitted curve in the direction sought with a large enough effect; inconclusive means small, poorly fitted or top-dose-only effect, or another doubt; inactive means no such curve, though single readings can be large; an effect the other way counts as inactive or inconclusive. Potency means the concentration at half of the fitted maximal effect.

SMILES	HT1080 IDH1KD tx	KB-V1 MDR tox	ATXN viability	ATXN2 expr inh	HT1080-NT tox	KB-3-1 tox
Cc1ccc(-n2ncc(C(=O)NC3CCN(Cc4ccccc4)CC3)c2C2CCN(C(=O)OC(C)(C)C)CC2)cc1C	.	i	.	.	.	i
Oc1ccc(Br)c(CN2CCN(c3ncc(Cc4ccccc4)cn3)CC2)c1	?	18µM*	.	.	?	21µM*
CCc1ccc(S(=O)(=O)c2nnn3c2nc(Nc2ccc(C)c(Cl)c2)c2sccc23)cc1	.	i	.	.	.	i
CCOc1ccc(CCNC(=O)c2ccc(C)c(-n3cnc4cccnc43)c2)cc1	.	i	.	.	.	i
CN(C)CCOc1ccccc1Cc1ccccc1 (tested in a mixture with another compound)	.	.	i	.	.	.
Cc1cc(=O)[nH]c2ccc([N+](=O)[O-])cc12	.	i	.	.	.	i
CCCn1nc(C(=O)Nc2nc(-c3ccccn3)cs2)c2ccccc2c1=O	?	i	i	22µM*	?	?
CCOc1ccc2c(c1)c(=O)c(S(=O)(=O)c1ccccc1)cn2CC(=O)Nc1ccccc1OC	.	?	?	3%	.	i
Clc1ccccc1-c1nc2ccccc2c2nc3ccccc3n12	0%	4.1µM*	i	-7%	6%	?
Cc1ccc2oc(-c3cc(NC(=O)CC(C)C)ccc3Cl)nc2c1	.	i	i	-12%	.	i
Cc1ccc(-c2nc3sc(CCNC(=O)c4ccc(C)c(C)c4)c(C)n3n2)cc1	.	i	i	4%	.	i
Cc1oc(C(C)(C)C)cc1C(=O)Nc1ccc2c(c1)OCCO2	-17%	21µM*	i	49%	-9%	i
Cc1ccc(C)c(NC(=O)Cc2coc3cc(C)cc(C)c23)c1	.	i	i	13%	.	i
CCCCCCCCCC[n+]1ccc(/C=C/c2c(C)[nH]c3ccccc23)c2ccccc21	.	?	.	.	.	5.8µM*
CCOC(=O)c1cc2c(=O)n3ccccc3nc2n(CC2CCCO2)c1=NC(=O)c1ccc(OCC)cc1 (centres undefined)	.	i	i	6%	.	i
COc1ccc(-c2nc3c(C)cc(Br)cn3c2Cc2cccc(F)c2)cc1OC	?	i	?	4%	?	i
Cn1c2ccccc2c2n[nH]c(=S)nc21	14%	6.5µM*	?	7%	0%	?
COc1ccc(N(CC(=O)NC2CCCCCC2)S(=O)(=O)c2ccc(C)cc2)cc1OC	1%	?	i	4%	-1%	i
COc1ccc(Nc2nc(C(=O)NCc3ccco3)cs2)cc1	-7%	16µM*	i	.	-22%	16µM*
Cc1noc2ncc(C(=O)c3cc(F)ccc3O)cc12	9%	i	i	4%	-4%	i
Cc1nnc2c3ccccc3c(-c3cccc4ccccc34)nn12	8%	12µM*	?	22%	13%	i
Clc1ccc(C2=Nn3c(nnc3-c3n[nH]c4c3CCC4)SC2)cc1	5.8µM*	3.7µM*	?	-5%	5.8µM*	3.7µM*
Cc1ccc(-c2c[n+]3c(n2-c2ccccc2)SCC3)cc1	?	i	?	?	-28%	3.3µM*
